Screening data as filed in PubChem BioAssay.
In the library only some 12% were active in any assay of this set; here they are far more common.
HP1b binding inh: HTS for Inhibitors of HP1-beta Chromodomain Interactions with Methylated Histone Tails; AlphaScreen HP1-beta / biotin-H3K9me3 peptide binding; Chromobox protein homolog 1 (Homo sapiens), P83916; AID 540317, 2011; Potency, µM (series often up to 114 µM), inactives show at the highest dose activity change, negative = inhibition, actives largely listed as inhibitors; actives 0.56% (n = 390,000); note: nearly all actives have a fitted effect of over 70% in size
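Compound inhibition of the preformed complex between 50 nM HP1-beta and 50 nM biotinylated H3K9me3 peptide was read by AlphaScreen. Buffer was PBS pH 7.4 with 0.01% Tween-20. Incubations ran 30 min at room temperature, with 10 ug/mL donor/acceptor beads.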
Sfp inh: qHTS Assay for Inhibitors of Bacillus subtilis Sfp phosphopantetheinyl transferase (PPTase); 4'-phosphopantetheinyl transferase ffp (Bacillus subtilis), Q9F4F7; AID 1490, 2009; Biochemical Sfp PPTase activity, qHTS; Potency, µM, without a hit: largest response in the series, negative = inhibition, most hits filed as inhibitors; actives 3.5% (n = 310,000);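 note: the enzyme is Sfp with the accession as filed and its product quenches rhodamine fluorescence; 0% = enzyme reaction without inhibitor and -100% = no enzyme wells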
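Reaction rates are the 30-min fluorescence difference (ex 525, em 598 nm) in wells containing 15 nM Sfp, 5 uM rhodamine-CoA and 12.5 uM BHQ-2-YbbR at pH 7.6 with 10 mM MgCl2.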
L3MBTL1 inh: qHTS Assay for the Inhibitors of L3MBTL1 | Lethal(3)malignant brain tumor-like protein 1 (Homo sapiens), Q9Y468 | AlphaScreen L3MBTL1–H3K9me1 peptide binding | Potency, µM (highest dose often 57.1 µM), without a hit: top-dose activity, negative = inhibition, most hits filed as inhibitors | actives 0.66% (n = 230,000) | AID 485360, 2010; note: % is set by controls: 0 for no effect and ±100 for the full control effect; nearly all actives have a fitted effect of over 60% in size
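AlphaScreen proximity signal between nickel-chelate acceptor and streptavidin donor beads (final 10 ug/mL) reports binding of 50 nM L3MBTL1 to 75 nM biotin-H3 K9me1 peptide; complex incubated with compounds 30 min at room temperature; cefsulodin titration as control.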
G9a inh: qHTS Assay for Inhibitors of Histone Lysine Methyltransferase G9a. actives 8.8% (n = 350,000). Potency, µM (series often up to 102 µM), for the others: top-dose activity, negative = inhibition, most hits filed as inhibitors. Histone-lysine N-methyltransferase EHMT2 (Homo sapiens), Q96KQ7. G9a H3K9 monomethylation, AlphaScreen, 2 h; note: % is set by controls: 0 for no effect and ±100 for the full control effect; nearly all actives have a fitted effect of over 75% in size
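Compounds were preincubated with 20 nM G9a for 15 min, after which biotinylated H3K9 peptide (500 nM) and SAM (20 uM) started a 2 h room-temperature reaction. Monomethylated product was quantified by antibody-based AlphaScreen chemiluminescence.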
BAZ2B block: qHTS Assay for Inhibitors of BAZ2B. Bromodomain adjacent to zinc finger domain protein 2B (Homo sapiens), Q9UIF8. Potency, µM (top dose mostly 114 µM), for inactives: at the top dose activity change, negative = inhibition, actives largely listed as inhibitors. AID 504333, 2011. actives 4.4% (n = 360,000). AlphaScreen BAZ2B-H3K14Ac peptide displacement; note: % is set by controls: 0 for no effect and ±100 for the full control effect; nearly all actives have a fitted effect of over 60% in size
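Protein-peptide AlphaScreen: BAZ2B 50 nM, b-H3K14Ac 50 nM, 1x PBS pH 7.4 + 0.01% Tween-20. Preincubation 30 min RT; cpd 30 min RT (top 110 uM); beads 20 min RT, light-protected.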
JMJD2A Tudor: qHTS Assay for Inhibitors of JMJD2A-Tudor Domain; Lysine-specific demethylase 4A (Homo sapiens), O75164; AlphaScreen JMJD2A-Tudor / H3K4me3 peptide binding; Potency, µM (titrated, usually from 114 µM), for inactives: top-dose activity change, negative = inhibition, hits mostly inhibitors; actives 4.4% (n = 390,000); AID 504339, 2011; note: % is set by controls: 0 for no effect and ±100 for the full control effect; nearly all actives have a fitted effect of over 50% in size
The depositor's hits bear a star; ? = inconclusive; . = no result shown; [ ] = another dose, or the depositor's remark. Calls come from the whole dose curve; as a rule, active = well fitted curve in the direction sought with a large enough effect; inconclusive = small, poorly fitted or top-dose-only effect, or another doubt; inactive = no such curve, though single readings can be large; an effect the other way counts as inactive or inconclusive. Potency is the fitted concentration of half-maximal effect.

SMILES	HP1b binding inh	Sfp inh	L3MBTL1 inh	G9a inh	BAZ2B block	JMJD2A Tudor
O=C(CC1C(=O)CCCC1=O)c1ccccc1	38.4%	?	?	44.7µM*	-34.2%	-9.3%
CCOC(=O)c1c(N)sc2c1CCSC2	-9.9%	-28.7%	.	50.1µM*	?	-33.2%
COC(=O)C1=C(C)NC(=O)NC1c1cn(-c2ccccc2)nc1-c1ccc(OC)c(Br)c1 (centres undefined)	13.2%	.	.	?	?	-31.5%
Cn1c(N)c(C(=O)Nc2ccccc2)c(=O)[nH]c1=O	26.6%	.	.	.	.	-12.4%
COc1ccc(-n2c(=O)c3c4c(sc3n(Cc3c(F)cccc3Cl)c2=O)CN(C(C)=O)CC4)cc1OC	23.6%	.	.	0.7%[59 µM]	1.3%	-12.3%
N#CC1=C(N)NC(=S)C(C(N)=O)C1c1ccccc1F (centres undefined)	8.6%	0.708µM*	.	50.1µM*	-14.7%	-29.1%
Cc1cc(C2=CC(C)(c3cc(C)oc3C)Nc3nc(C(F)(F)F)nn32)c(C)o1 (centres undefined)	.	12.6µM*	-6.5%	?	56.2µM*	.
CCCCCNC(=O)C1CCC(Cn2c(=O)c3sccc3n(CC)c2=O)CC1 (centres undefined)	40.2%	.	.	3.2%[59 µM]	-1.8%	3.3%
COC(=O)c1c(SCC(=O)Nc2ccccc2OC)[nH]c2ccccc2c1=O	13.9%	.	.	-23.7%[59 µM]	-17.4%	-15.3%
CCCCCCCC/C=C\CCCCCCCC(=O)OCC(CO)OC(=O)CCCCCCC/C=C\CCCCCCCC (centres undefined)	.	10.3%	.	-3.1%[59 µM]	.	.
Cc1cc(C)c(S(=O)(=O)NCCc2cc3cc(C)c(C)cc3[nH]c2=O)c(C)c1	5.9%	.	.	6.7%[59 µM]	-19.2%	-18.2%
Cc1ccc(-c2nnn(CC(=O)N(Cc3ccc(F)cc3)C(C(=O)NC3CCCC3)c3ccncc3)n2)o1 (centres undefined)	25.4%	39.8µM*	-2.5%	?	2.2%	-15.4%
CCc1ccc2ncc3c(-c4ccc(C)cc4)nn(CC(=O)Nc4ccc(C)cc4)c3c2c1	77.5%	.	.	2.3%[59 µM]	2.6%	-6.3%
COc1cccc(-c2nn(-c3ccccc3)cc2CN(C)Cc2c(C)nc3ccccn23)c1	-27.9%	56.2µM*	-28.0%	?	-38.1%	56.2µM*
COc1ccc(-c2nc3sc(CCNC(=O)C(=O)Nc4ccc(C)c(C)c4)c(C)n3n2)cc1	24.1%	.	.	-4.2%[59 µM]	-13.9%	-15.6%
Cc1ccc(C)c(/C=N/Nc2nc3ccccc3c(=O)n2O)c1	-12.9%	25.1µM*	.	28.2µM*	1.2%	-11.2%
CCOC(=O)Cn1c(=O)cnc2ccccc21	17.2%	3.2%	.	27.1%[12.7 µM]	-2.4%	-1.6%
Clc1ccc2c(N/N=C/c3ccc(Br)cc3)ccnc2c1	7.9%	?	36.5%	?	15.2%	-18.9%
CC#CCN1c2ccccc2[C@]23C[C@@H](C(=O)OC)N(S(=O)(=O)c4ccc(C#N)cc4)C2=NC(C(=O)OC)=C(C(=O)OC)[C@H]13	.	5.2%	.	.	.	.
Cc1ccc(N2CCN(CC(O)COc3cccc4ccccc34)CC2)cc1 (centres undefined)	?	?	.	39.8µM*	35.5µM*	44.7µM*
CCCCCn1c(=O)[nH]c2cc(C(=O)N3CCN(c4cc(Cl)ccc4C)CC3)ccc2c1=O	6.1%	.	.	6.9%[59 µM]	0.9%	-21.5%
COc1ccc(CNCc2ccccc2)cc1COc1ccc(NC(C)=O)cc1	20.9%	.	.	.	.	-17.7%
COC(=O)c1ccccc1NC(=O)c1cn2c3c(ccc(Cl)c3c1=O)OC(C)C2 (centres undefined)	26.2%	.	.	-1.3%[59 µM]	3.5%	-1.7%
Cc1cccc(NC(=O)c2n[nH]c([N+](=O)[O-])c2Br)c1C	42.5%	18.3%	9.2%	39.8µM*	-24.7%	-3.5%
NC(=O)c1oc2ccccc2c1NC(=O)C1CCCCC1	29.5%	16.0%	4.5%	-36.2%	12.9%	-19.9%
SMILES	HP1b binding inh	Sfp inh	L3MBTL1 inh	G9a inh	BAZ2B block	JMJD2A Tudor
Cc1n[nH]c(=O)c2c(NC(=O)COC(=O)/C=C/c3cccc(C(F)(F)F)c3)oc(C)c12	40.0%	.	-6.6%	10µM*	6.5%	-20.0%
CCOC(=O)C1=C(C)N(CCCC(=O)O)C(=O)NC1c1ccccc1Cl (centres undefined)	17.9%	.	.	.	.	-12.5%
CCCC1=C(C(=O)OCC)C(c2ccc(N(C)C)cc2)n2ncnc2N1 (centres undefined)	3.9%	7.9%	-9.1%	44.7µM*	?	?
COc1ccc(C2Nc3ccccc3C(=O)N2Cc2ccccc2)cc1OCc1ccc(NC(C)=O)cc1 (centres undefined)	.	.	.	.	.	-25.2%
CCOC(=O)N1CCC(NS(=O)(=O)c2ccc3c(c2)CCN3C(C)=O)CC1	39.1%	0.0%	.	-24.3%[59 µM]	-0.5%	6.6%
COc1ccc(C(=O)CSc2nnc(CCc3ccccc3)n2-c2ccccc2)cc1	17.1%	-17.7%	-1.4%	39.8µM*	-0.9%	56.2µM*
Cc1cc(C(=O)OCC(=O)N2c3ccccc3CC2C)c(C)o1 (centres undefined)	-2.4%	-0.4%	0.4%	11.2µM*	-30.9%	-19.5%
O=C(NC(=S)Nc1cccnc1)c1cccs1	11.3%	56.2µM*	-1.9%	?	-23.4%	?
N/C(=N\N=C\c1ccc2c(c1)OCO2)SC1CC(=O)N(c2ccc(C(=O)O)cc2)C1=O (centres undefined)	15.2%	-15.6%	?	?	?	-18.1%
